Bioassay records from PubChem BioAssay.
This is one part of a sample in which hits are shown more often than they occur.
Pf Dd2 inh: blocks in vitro growth of P. falciparum Dd2; P. falciparum Dd2 growth, SYBR Green, 72 h; 120,000 compounds, 4.3% hits; Potency, µM (doses to about 28.9 µM), hits mostly inhibitors; active means well fitted inhibition curve with a large enough effect; further: nearly all actives have a fitted effect of over 65% in size
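Readout: SYBR Green fluorescence, 485 nm excitation, 535 nm emission, after ~16 h lysis at 37C. Before that, Dd2-infected red cells (2.5% hematocrit) grew 72 h with compound, 29 uM top final concentration.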
Large screens that a line does not name were inactive.

Cc1ccc(Oc2c(C(F)(F)F)oc3c(CN4CCCCC4C)c(O)ccc3c2=O)cc1 (stereo not drawn)	none
COc1cc(F)ccc1-c1cc2c(nc1-c1ccccc1)nc(C(=O)NCCN(C)C)n2C	Pf Dd2 inh 2.5µM
COc1ccc(-c2cc(C[C@H]3CNCC[C@H]3CC(=O)NCc3ccc(OC)c(OC)c3)no2)cc1	none
CCCCN1C(=O)[C@@H]2C[C@@H](O)CN2C2(CN(Cc3cccnc3)C2)C1=O	none
Cc1ccc(CNC(=O)[C@H]2CN(Cc3ccccc3)C[C@H]2C(=O)O)o1	none
COc1ccc(OCC(=O)N2CCN(C(=O)c3cccc(OC)c3OC)CC2)cc1	none
O=C(NCc1nnc2ccc(-c3ccccc3)nn12)c1ccc[nH]c1=O	none
FC(F)(F)c1cccc2c(N3CCC4(CCCN4Cc4ncc[nH]4)CC3)ccnc12	Pf Dd2 inh 10µM
COc1ccc(-n2nc(C3CCCN(C(=O)C(C)(C)C)C3)[nH]c2=O)cc1 (stereo not drawn)	none
Cc1ccc(C)c(NC(=O)N2C[C@@H](F)C[C@H]2C(=O)N2CCc3ccccc3C2)c1	none
Cc1cccc(CCNC(=O)C2CCCN(S(=O)(=O)c3ccc4c(c3)oc(=O)n4C)C2)c1 (stereo not drawn)	none
CC(C)c1noc(-c2cn(C3CCN(C(=O)COc4ccc(F)cc4)C3)nn2)n1 (stereo not drawn)	none
CCCC(=O)NCC(c1ccc2c(c1)OCO2)N1CCN(c2ccccc2)CC1 (stereo not drawn)	none
COc1cccc(NC(=O)N[C@H]2[C@H](O)[C@@H](N3CCC(Cc4ccccc4)CC3)[C@@H]3OC[C@H]2O3)c1	none
COc1cccc(CN2CCCCCCNC(=O)CC2c2ccccc2)c1OC (stereo not drawn)	Pf Dd2 inh 7.9µM
COc1ccc(-c2ccc3c(c2)C(=O)N2CCN(C(=O)C4CCNCC4)C[C@@H]2C(=O)N3)c(OC)c1	none
Cc1ccc(Cn2cc(C(=O)c3ccc4c(c3)OCO4)c(=O)c3cc(C)ccc32)cc1	Pf Dd2 inh 10µM
Cn1cc(CN2CCN3C(=O)N(C4CCCCC4)C[C@H]3C2)cn1	none
COc1ccc(-c2nc(CN3CCC(C(=O)NCCc4ccccc4)CC3)c(C)o2)cc1OC	none
O=C(c1ccccc1OCC1CCCN(Cc2ccncc2F)C1)N1CCOCC1 (stereo not drawn)	none
CCS(=O)(=O)N(C1CC1)C1CCOC2(CCN(C(=O)Nc3cccc(C)c3)CC2)C1 (stereo not drawn)	none
O=C(C1CCCCC1)N1CC[C@H](c2nc3ccccc3s2)C1	none
CCOC(=O)c1c(NC(=O)c2ccccc2C)sc2c1CCCC2	none
Cc1ccc2oc(=O)c3cnn(CC(=O)N4CCN(c5ccccc5)CC4)c3c2c1	none
CN(C(=O)c1cc(F)ccc1Cl)C1CCc2nn(C)c(=O)n2CC1 (stereo not drawn)	none
COc1ccccc1N1CCCc2ncc(C(=O)N3CCCC[C@@H]3Cc3ccccc3)cc21	Pf Dd2 inh 4.5µM
COc1ccc(C2(C(=O)N3CCCCCCN(C)C(=O)[C@@H]4CCC[C@@H]43)CC2)cc1	none
O=C(NCCN1CCCCC1)C1(CCO)CC12CCOCC2 (stereo not drawn)	none
CCc1ccc(NC(=O)c2ccc(F)c(S(=O)(=O)N(C)C3CCCCC3)c2)cc1	Pf Dd2 inh 11µM
COC(=O)[C@@H]1Cc2ncn(C)c2CN1C(=O)CC(C)(C)CC(=O)O	none
Cc1nc2c(c(-c3ccc(O)cc3)n1)CN(Cc1cccn1C)CCC2	none
Cc1cn2nnc(C(=O)NCCCc3ccccc3)c2c(=O)[nH]1	none
COc1ccc(-c2cn3c(n2)sc2cc(C(=O)Nc4cc(OC)cc(OC)c4)ccc23)cc1	none
CC(C)CN1CCN(C2CCOC3(CCN(C(=O)c4ccc5[nH]ccc5c4)CC3)C2)CC1 (stereo not drawn)	none
CCOc1ccccc1C1NC(=O)N(CC(=O)N(CC)c2ccccc2)C2=C1C(=O)OC2 (stereo not drawn)	none
COc1cccc(NC(=O)CSc2nc3c([nH]c4ccccc43)c(=O)n2-c2ccccc2)c1	Pf Dd2 inh 5.62µM
O=C(C1CC1)N1CCC(c2noc(-c3cnccn3)n2)C1 (stereo not drawn)	none
O=C1C[C@@H]2CCN(C(=O)c3ccccc3)C[C@@H]2CCN1Cc1cccnc1	none
COc1ccccc1CCN1CCCC(CN(C)C(=O)Cn2cccnc2=O)C1 (stereo not drawn)	none
COC(=O)C1=C(C)NC(=O)NC1c1ccc(O)cc1 (stereo not drawn)	none
CCCNC(=O)C(NC(=O)c1ccc(OC)cc1)C1CCN(C(=O)c2ccccc2C)CC1 (stereo not drawn)	none
O=C(Nc1ccc2c(N3CCCCC3)ncnc2c1)c1ccc(F)cc1	Pf Dd2 inh 3.2µM
Cc1ccccc1Nc1c2c(nc3nncn13)CCC2	none
COc1ccc(C(=O)NCc2nnc3ccc(-c4ccc(C)c(C)c4)nn23)cc1	none
Cn1ccc(NC(=O)C2(C)CN(Cc3ccccc3)Cc3ccc(N4CCOCC4)nc32)n1 (stereo not drawn)	none
Cc1cccc(OCC(=O)N2CCC3(CC2)N(C)C(=O)CS3(=O)=O)c1	none
CCc1cccc(NC(=O)c2c(C)oc3ncnc(N4CCCCC4)c23)c1	none
COC(=O)N1CCCC(c2nn(-c3ccc(OC)cc3)c(=O)[nH]2)C1 (stereo not drawn)	none
COC(=O)c1ccc2nc(CO[C@H]3CN(Cc4ccc(C(F)(F)F)cc4)C[C@H]3F)[nH]c2c1	none
COCC(=O)N[C@H]1C[C@@H](Cc2cc(CO)on2)C1(C)C	none
COCc1noc([C@@H]2CN(C(=O)CCc3c[nH]c4ccccc34)C[C@H]2C(N)=O)n1	none
C=CCC(O)(CC=C)C(C)NC(=O)c1ccc(OC2CCN(Cc3ccccn3)CC2)cc1 (stereo not drawn)	none
Cc1ncccc1C(=O)N1CC(Oc2ccccc2-c2nc(-c3ccccc3)no2)C1	Pf Dd2 inh 11µM
COc1cccc(-c2ccccc2NC(=O)C2CCN(CC=C(C)C)CC2)c1	Pf Dd2 inh 5.62µM
CS(=O)(=O)N1CC2(CCN(C(=O)CCC(=O)O)CC2)Cc2ccccc21	none
COc1ccccc1-c1[nH]nc2ncc(-c3ccccc3C)nc12	Pf Dd2 inh 13µM
COc1cccc(CN2CCCC(Cc3ncc(C)n3Cc3ccccc3)C2)c1 (stereo not drawn)	none
Cc1ccc(N2CC(c3noc(-c4nccc5ccccc45)n3)CC2=O)cc1 (stereo not drawn)	none
CC(C)(C)OC(=O)N1CCC(c2c(C(=O)Nc3ccc4c(c3)OCO4)cnn2-c2ccc(F)cc2F)CC1	Pf Dd2 inh 13µM
CCO[C@H]1COC[C@@H]1NC(=O)c1csc(-c2cccs2)n1	none
O=[N+]([O-])c1cccc(-c2noc([C@@H]3Cc4nc[nH]c4CN3Cc3cccs3)n2)c1	none
O=C(Nc1ccccc1F)N1CC(Oc2cccc(-c3nc(-c4ccccc4)no3)c2)C1	none
CN(Cc1ccccc1)Cc1cn([C@H]2CO[C@H]3[C@@H]2OC[C@@H]3NCc2ccc(N(C)C)cc2)nn1	none
Cc1noc(C)c1S(=O)(=O)N1CCCC(Cc2nncn2C)C1 (stereo not drawn)	none
COC(=O)c1ccc2nc(C[C@@H]3C[C@@H](C(C)C)[C@H](CN)C=C3C)[nH]c2c1	none
O=C1NCc2ccccc2CC12CCCN2Cc1ccc(F)cc1F (stereo not drawn)	none
Cc1cccc(-n2nc(C)c(CCC(=O)NC3CC3)c2Oc2ccccc2C)c1	none
Cc1ccc(N2CCN(c3nc4ccc(C(=O)c5ccccc5)cc4n4cnnc34)CC2)c(C)c1	none
Cc1ccc(C2=CC(c3ccc(Cl)cc3)n3nc(-c4ccc(C)cc4)nc3N2)cc1 (stereo not drawn)	Pf Dd2 inh 1.3µM
N#Cc1ccc(CN2CCn3nnc(-c4nc(-c5ccsc5)no4)c3C2=O)cc1	none
CCc1noc(-c2nc(Cc3cccc(F)c3)no2)n1	none
